“And” between values parts separate entries of the source, which are not always exact repeats. Equal entries are not always repeated. About 4,600 (6%) of roughly 77,000 compounds were called active. Inconclusive results (about 1%) are left out.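 How the source made its calls: active means mean inhibition above about 93%, with at least 55% of replicates each passing it (limit read from the data, passing the limit was not always enough); inconclusive means only one of those two conditions holds; inactive means neither condition holds.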 Many of the other results were omitted from the sample, so actives are more common in it than they were. Some compounds were tested as several samples or in several runs, with calls that do not always agree.

A short description of this assay: T. cruzi intracellular proliferation inhibitors, primary screen, cell-based, beta-gal Tulahuen parasites, NIH3T3 host, luminescence (AID 624255). The following applies: T. cruzi beta-gal in NIH3T3, GalScreen luminescence, 90 h; at 8.34 µM; stronger effect = higher value.
As for `CN1CCN(C(=O)C[C@@H]2C[C@@H]3c4cc(NC(=O)c5ccc6c(c5)OCO6)ccc4O[C@@H]3[C@H](CO)O2)CC1`, the inhibition (as a rule, the change of the read-out against control, counted positive when it falls) is 8.43% (inactive).

On to `O=C(c1ccccn1)N1CC[C@@H]2[C@H]1c1cc(-c3ccccc3)ccc1N[C@@H]2CO`, for which the inhibition was 106% (active).

Take `Cc1ccccc1S(=O)(=O)N[C@H]1CC[C@@H](CCn2cc(Cc3ccccc3)nn2)O[C@H]1CO`: the inhibition was -21.8% (inactive).

As to `CC(=O)N(C)C[C@@H]1[C@@H](c2ccc(-c3ccccc3F)cc2)[C@@H](CO)N1C(C)=O`, the inhibition was 113% (active).

For the molecule `C[C@@H]1CCCCO[C@H](CN(C)C(=O)c2ccccc2)[C@H](C)CN([C@H](C)CO)C(=O)c2cc(N(C)C)ccc2O1`, the inhibition is 91.3% (inactive).

On to `C[C@@H]1CCCCO[C@H](CN(C)C(=O)Nc2cccc3ccccc23)[C@@H](C)CN([C@@H](C)CO)C(=O)c2cc(NC(=O)Nc3ccc(F)cc3)ccc2O1`, for which the inhibition was 91.1% (inactive).

For `CCCN1C[C@H](C)[C@H](OC)CN(C)C(=O)c2cc(NC(=O)C3CCOCC3)ccc2OC[C@@H]1C`, the inhibition was -22.2% (inactive).

Consider `CN1C(=O)c2cc(NS(C)(=O)=O)ccc2OC[C@@H]2O[C@@H](CC(=O)NCc3ccc(-c4ccccc4)cc3)CC[C@H]21`, for which the inhibition is 6.8% (inactive).

On to `C[C@@H]1CCCCO[C@@H](CN(C)S(=O)(=O)c2ccc(F)cc2)[C@@H](C)CN([C@@H](C)CO)C(=O)c2cc(NS(=O)(=O)c3cccs3)ccc2O1`, for which the inhibition is 10.6% (inactive).

With `CCCNC(=O)Nc1ccc2c(c1)OC[C@@H](C)N(C(=O)c1ccccc1F)C[C@H](C)[C@@H](OC)CN(C)C2=O`, the inhibition is 52.3% (inactive).

Turning to `CCNC(=O)Nc1ccc2c(c1)C(=O)N(C)[C@@H]1CC[C@@H](CC(=O)NCCOC)O[C@@H]1CO2`, the inhibition was 4.1% (inactive).

Turning to `C[C@H]1CN([C@@H](C)CO)C(=O)c2cccc(NC(=O)Nc3ccccc3)c2O[C@H]1CN(C)S(=O)(=O)c1ccc(F)cc1`, the inhibition was -95% (inactive).

With `O=C(C[C@H]1C[C@@H]2c3cc(NC(=O)c4ccc5c(c4)OCO5)ccc3O[C@@H]2[C@@H](CO)O1)NCc1cccnc1`, the inhibition is -76.9% (inactive).

Regarding `C[C@@H]1CCCCO[C@H](CN(C)C(=O)Cc2ccccc2)[C@@H](C)CN([C@@H](C)CO)C(=O)c2cc(NC(=O)c3ccccc3)ccc2O1`, the inhibition is 46.7% (inactive).

Turning to `C[C@@H]1CCCCO[C@@H](CN(C)S(C)(=O)=O)[C@H](C)CN([C@@H](C)CO)C(=O)c2cc(NS(=O)(=O)c3ccc(F)cc3)ccc2O1`, the inhibition was -87.8% (inactive).

Regarding `C[C@@H]1CCCCO[C@H](CN(C)S(=O)(=O)c2cccs2)[C@H](C)CN([C@@H](C)CO)C(=O)c2cc(NS(=O)(=O)c3cccs3)ccc2O1`, the inhibition was -8.67% (inactive).

`COc1ccc(NC(=O)N(C)C[C@H]2OCCCC[C@@H](C)Oc3ccc(NC(=O)Nc4ccc5c(c4)OCO5)cc3C(=O)N([C@H](C)CO)C[C@@H]2C)cc1`: the inhibition was 9.34% (inactive).

Regarding `C[C@@H]1CN([C@H](C)CO)S(=O)(=O)c2ccc(C3=CCCC3)cc2O[C@@H]1CN(C)C(=O)C1CCC1`, the inhibition was 52.9% (inactive).

Regarding `O=C(C[C@@H]1C[C@@H]2c3cc(NC(=O)CC4CC4)ccc3O[C@@H]2[C@@H](CO)O1)NCCN1CCCCC1`, the inhibition was -43.9% (inactive).

Regarding `CCNC(=O)C[C@@H]1CC[C@@H]2[C@@H](COc3ccc(NC(=O)Nc4ccccc4F)cc3C(=O)N2C)O1`, the inhibition was 19.6% (inactive).

As to `CCCC#Cc1cnc2c(c1)C(=O)N([C@H](C)CO)C[C@H](C)[C@H](CN(C)C(=O)c1cnccn1)O2`, the inhibition is -48.3% (inactive).

`O=C(Nc1ccccc1F)N1C[C@@H]2[C@H](c3ccccc31)[C@@H](CO)N2C(=O)Nc1ccccc1`: the inhibition was 8.53% (inactive).

Regarding `COc1ccc(CN(C)C[C@H]2Oc3ccc(NC(=O)Cc4ccccc4)cc3CC(=O)N([C@@H](C)CO)C[C@@H]2C)cc1`, the inhibition is 74% (inactive).

Consider `CCCN1C[C@@H](C)[C@@H](OC)CN(C)C(=O)c2ccc(NC(=O)Nc3cccc(F)c3)cc2OC[C@@H]1C`, for which the inhibition was 9.75% (inactive).

Take `COCC(=O)N(C)C[C@H]1Oc2ncc(-c3cccc(OC)c3)cc2C(=O)N([C@H](C)CO)C[C@H]1C`: the inhibition was -6.11% (inactive).

As to `Cc1ccc(S(=O)(=O)N[C@H]2CC[C@@H](CC(=O)NCc3ccc(Cl)c(Cl)c3)O[C@H]2CO)cc1`, the inhibition is 64.8% (inactive).

For the molecule `C[C@H](CO)N1C[C@H](C)[C@@H](CN(C)Cc2ccc(C(=O)O)cc2)OCCCC[C@H](C)Oc2ccc(NC(=O)c3ccccc3)cc2C1=O`, the inhibition is 20.3% (inactive).

With `Cc1cccc(-c2ccc([C@@H]3[C@H](CO)N4CCCCN(C(=O)c5ccc6c(c5)OCO6)C[C@@H]34)cc2)c1`, the inhibition is 98.3% (active).

Turning to `COc1ccccc1C#Cc1ccc([C@@H]2[C@@H](CO)N(C(=O)C3CC3)[C@H]2C#N)cc1`, the inhibition was 88.6% (inactive).

For `COc1ccc(CN(C)C[C@H]2OCCCC[C@@H](C)Oc3ccc(NC(=O)Nc4cccc5ccccc45)cc3C(=O)N([C@H](C)CO)C[C@@H]2C)cc1`, the inhibition was 67.6% (inactive).

For the molecule `COc1ccc(C#Cc2cnc3c(c2)C(=O)N([C@@H](C)CO)C[C@H](C)[C@@H](CN(C)C(C)=O)O3)cc1`, the inhibition was 110% (active).

In the case of `O=C(C1CCC1)N1CCCCN2[C@H](C1)[C@@H](c1ccc(C#CC3CCCC3)cc1)[C@@H]2CO`, the inhibition was 86.9% (inactive).

On to `CCCNC(=O)C[C@H]1CC[C@@H]2[C@H](COC[C@H](O)CN2S(=O)(=O)c2ccccc2F)O1`, for which the inhibition is 11.7% (inactive).

Turning to `COc1ccccc1C#Cc1ccc([C@H]2[C@H](CO)N3CCCCN(C(=O)C4CCC4)C[C@@H]23)cc1`, the inhibition was 109% (active).

In the case of `C[C@@H]1CCCCO[C@@H](CN(C)Cc2ccc(C(=O)O)cc2)[C@H](C)CN([C@H](C)CO)C(=O)c2cc(NS(=O)(=O)c3cccs3)ccc2O1`, the inhibition was -101% (inactive).

Regarding `CO[C@@H]1CC[C@@H]2CCOc3c(C#N)cccc3C(=O)N(C)C[C@@H](OC)[C@@H](C)C(=O)N(C)C[C@H]1O2`, the inhibition is 11.7% (inactive).

In the case of `Cc1ccc(S(=O)(=O)N[C@@H]2CC[C@H](CCNC(=O)C3CCOCC3)O[C@@H]2CO)cc1`, the inhibition was 2.56% (inactive).

Consider `C[C@@H]1CN([C@@H](C)CO)C(=O)c2cccc(NC(=O)c3cnccn3)c2O[C@H]1CN(C)Cc1ccc(C(=O)O)cc1`, for which the inhibition was -4.45% (inactive).

For `COc1cccc(-c2ccc3c(c2)[C@@H]2[C@@H](CCN2S(=O)(=O)C2=NC(C)C=N2)[C@@H](CO)N3C)c1` (some centres not stated), the inhibition was 6.92% (inactive).

Consider `CC(=O)N1[C@H](CN(CC2CCC2)C(=O)CN(C)C)[C@@H](c2ccccc2)[C@@H]1CO`, for which the inhibition was 54.9% (inactive).

Regarding `CN(C)C(=O)c1ccc(-c2ccc([C@@H]3[C@@H](CO)N4CCCCN(Cc5cncnc5)C[C@@H]34)cc2)cc1`, the inhibition is 55.5% (inactive).

Turning to `N#Cc1cccc(-c2ccc3c(c2)[C@H]2[C@H](CCN2Cc2ccc4c(c2)OCO4)[C@@H](CO)N3)c1`, the inhibition was 27.1% (inactive).

Take `C[C@@H]1CCCCO[C@H](CN(C)S(=O)(=O)c2cn(C)cn2)[C@@H](C)CN([C@@H](C)CO)C(=O)c2cc(NC(=O)CCC(F)(F)F)ccc2O1`: the inhibition is 28.2% (inactive).

For `O=C(C[C@@H]1C[C@H]2c3cc(NC(=O)C4CCC4)ccc3O[C@H]2[C@@H](CO)O1)NCc1ccc2c(c1)OCO2`, the inhibition is 106% (active).

Consider `C[C@@H](O)C#Cc1ccc([C@@H]2[C@@H](CO)N3CCCCN(C(=O)c4ccc(F)cc4)C[C@@H]23)cc1`, for which the inhibition is 26.5% (inactive).

Consider `C[C@H]1CN([C@@H](C)CO)S(=O)(=O)c2ccc(-c3cncnc3)cc2O[C@H]1CN(C)Cc1ccncc1`, for which the inhibition was 25.1% (inactive).

For `C[C@H](CO)N1C[C@H](C)[C@H](CN(C)C)Oc2cc(C#CC3CC3)ccc2S1(=O)=O`, the inhibition was -175% (inactive).

As for `C[C@H](CO)N1C[C@H](C)[C@H](CN(C)S(=O)(=O)c2cccc(F)c2)Oc2ncc(/C=C/c3ccccc3)cc2C1=O`, the inhibition was 107% (active).

Turning to `OC[C@H]1[C@H](c2ccc(-c3cccnc3)cc2)[C@H]2CN(Cc3ccccn3)CCCCN21`, the inhibition is 79.7% (inactive).

`C[C@@H]1CCCCO[C@@H](CN(C)CC2CCCCC2)[C@H](C)CN([C@H](C)CO)C(=O)c2cc(NC(=O)C3CCCCC3)ccc2O1`: the inhibition is 51.3% (inactive).

For `C[C@@H]1CN([C@H](C)CO)C(=O)c2cc(NC(=O)Nc3ccc(F)cc3)ccc2O[C@@H](C)CCCCO[C@H]1CN(C)Cc1ccc(Cl)c(Cl)c1`, the inhibition is 102% (active).

For `CC(C)NC(=O)Nc1ccc2c(c1)C(=O)N([C@H](C)CO)C[C@H](C)[C@H](CN(C)C(=O)Nc1ccc(C(F)(F)F)cc1)OCCCC[C@@H](C)O2`, the inhibition was 104% (active).

Turning to `Cc1noc(C)c1S(=O)(=O)N(C)C[C@H]1Oc2ccc(N(C)C)cc2CC(=O)N([C@H](C)CO)C[C@@H]1C`, the inhibition is 97.3% (active).

Consider `C[C@@H]1CN([C@H](C)CO)C(=O)c2cc(C3=CCCC3)cnc2O[C@@H]1CN(C)C(=O)Nc1ccc(F)cc1`, for which the inhibition was 15.9% (inactive).

Turning to `COc1ccc(NC(=O)N(C)C[C@H]2Oc3cc(-c4ccncc4)ccc3S(=O)(=O)N([C@H](C)CO)C[C@H]2C)cc1`, the inhibition is 70.2% (inactive).

Turning to `C[C@@H]1CN([C@H](C)CO)S(=O)(=O)c2ccc(C#C[C@@H](C)O)cc2O[C@@H]1CN(C)Cc1ccc(-c2ccccc2)cc1`, the inhibition is 73.7% (inactive) and 125% (active).

`CC(C)CC#Cc1cnc2c(c1)C(=O)N([C@@H](C)CO)C[C@@H](C)[C@H](CN(C)C(=O)Cc1ccncc1)O2`: the inhibition was 107% (active).

For the molecule `CN1[C@H](C(=O)N2CCc3ccccc3C2)[C@@H](CO)[C@@H]2Cn3c(ccc(-c4cncnc4)c3=O)[C@@H]21`, the inhibition is 79.8% (inactive).

For `COc1ccccc1-c1ccc2c(c1)O[C@H](CN(C)S(=O)(=O)c1ccc(C)cc1)[C@@H](C)CN([C@H](C)CO)S2(=O)=O`, the inhibition was 124% (active).

Turning to `CCCC#Cc1ccc2c(c1)O[C@@H](CN(C)C(=O)CC)[C@@H](C)CN([C@H](C)CO)S2(=O)=O`, the inhibition is 67% (inactive).

The values above are taken from PubChem BioAssay AID624255 (Broad Institute, 2012).
